Assay results taken from the supplement of paper PMC11732987, “Enantioselective OTUD7B fragment discovery through chemoproteomics screening and high-throughput optimisation” (Communications Chemistry, 2025).

Key:
Assay in all cases: log2 ratio of Biotin-Ahx-Ub-VS probe labelling (fragment/DMSO); higher = less target engagement (more negative = stronger competition), active = hit call of the paper (q ≤ 0.05, log2 ratio ≤ -1)
Conditions in all cases: compound concentration: 200 uM; treatment time: 3 h
[1] = target: T1, USP19 (UniProt O94966)
T1 sequence (whole entry): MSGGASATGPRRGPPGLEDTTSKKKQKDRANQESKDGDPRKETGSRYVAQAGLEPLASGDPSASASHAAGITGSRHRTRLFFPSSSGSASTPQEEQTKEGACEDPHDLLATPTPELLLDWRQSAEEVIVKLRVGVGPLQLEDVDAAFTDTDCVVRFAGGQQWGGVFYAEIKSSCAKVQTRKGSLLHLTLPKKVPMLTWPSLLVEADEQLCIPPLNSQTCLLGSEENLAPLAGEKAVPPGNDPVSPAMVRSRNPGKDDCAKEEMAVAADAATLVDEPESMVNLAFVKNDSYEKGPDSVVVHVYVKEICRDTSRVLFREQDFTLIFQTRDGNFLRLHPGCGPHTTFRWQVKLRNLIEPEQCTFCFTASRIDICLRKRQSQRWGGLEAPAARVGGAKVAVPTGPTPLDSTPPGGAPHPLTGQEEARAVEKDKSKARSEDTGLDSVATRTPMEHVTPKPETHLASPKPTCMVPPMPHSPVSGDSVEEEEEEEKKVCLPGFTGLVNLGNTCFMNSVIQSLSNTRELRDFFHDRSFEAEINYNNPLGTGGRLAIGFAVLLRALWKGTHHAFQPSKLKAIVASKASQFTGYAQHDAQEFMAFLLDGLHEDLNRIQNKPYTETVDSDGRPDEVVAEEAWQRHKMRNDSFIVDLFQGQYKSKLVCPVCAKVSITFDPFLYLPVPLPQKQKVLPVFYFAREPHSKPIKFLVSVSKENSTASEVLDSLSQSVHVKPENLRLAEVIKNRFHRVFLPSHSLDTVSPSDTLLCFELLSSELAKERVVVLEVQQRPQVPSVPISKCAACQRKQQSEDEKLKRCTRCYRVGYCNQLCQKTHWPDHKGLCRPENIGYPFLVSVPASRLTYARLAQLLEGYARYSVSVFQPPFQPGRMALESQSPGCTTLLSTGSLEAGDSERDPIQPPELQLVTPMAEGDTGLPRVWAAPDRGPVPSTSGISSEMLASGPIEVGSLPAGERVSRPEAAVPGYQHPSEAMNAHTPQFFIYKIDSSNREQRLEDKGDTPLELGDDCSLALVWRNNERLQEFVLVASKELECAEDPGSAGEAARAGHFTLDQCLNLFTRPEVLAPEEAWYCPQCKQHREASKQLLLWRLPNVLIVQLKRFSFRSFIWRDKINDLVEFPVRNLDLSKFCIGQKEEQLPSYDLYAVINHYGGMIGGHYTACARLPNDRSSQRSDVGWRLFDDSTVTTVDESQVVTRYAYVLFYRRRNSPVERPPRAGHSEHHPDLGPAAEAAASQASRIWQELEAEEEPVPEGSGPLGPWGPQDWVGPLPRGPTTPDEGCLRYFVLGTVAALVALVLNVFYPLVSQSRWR
Procedure, shortened: (§1)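 Labelled DUBs from HEK293T lysate were NeutrAvidin-enriched, digested with LysC and trypsin, and run by diaPASEF LC-MS/MS. Before that, each 495 µg sample in Tris/CHAPS/IGEPAL buffer with protease inhibitors was treated in triplicate with fragment at 200 µM or vehicle for 3 h, then with Biotin-Ahx-Ub-VS at 0.5 µM final for 1 h. Values are average log2 ratios of fragment over vehicle by unpaired t-test, based on global-median-normalised Spectronaut label-free quantities from proteins with ≥2 unique peptides.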

[2] = target: T2, USP22 (UniProt Q9UPT9)
T2 sequence (whole entry): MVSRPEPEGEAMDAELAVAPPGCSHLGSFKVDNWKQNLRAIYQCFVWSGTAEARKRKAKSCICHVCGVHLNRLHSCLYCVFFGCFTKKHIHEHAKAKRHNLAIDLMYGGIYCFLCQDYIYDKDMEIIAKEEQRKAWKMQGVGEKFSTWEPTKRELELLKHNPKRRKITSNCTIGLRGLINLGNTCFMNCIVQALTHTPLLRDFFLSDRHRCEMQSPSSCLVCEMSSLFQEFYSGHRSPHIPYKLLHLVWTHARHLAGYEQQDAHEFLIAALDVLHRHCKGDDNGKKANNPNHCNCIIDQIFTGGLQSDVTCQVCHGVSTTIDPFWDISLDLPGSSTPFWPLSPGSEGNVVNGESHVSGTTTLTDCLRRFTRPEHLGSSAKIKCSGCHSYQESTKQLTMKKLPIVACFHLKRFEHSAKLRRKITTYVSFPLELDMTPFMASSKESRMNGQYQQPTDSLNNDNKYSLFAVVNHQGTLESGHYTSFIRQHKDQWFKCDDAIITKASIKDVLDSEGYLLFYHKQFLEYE
Procedure, shortened: as §1

[3] = target: USP24 (UniProt Q9UPU5)
Sequence of USP24 (Q9UPU5 whole entry): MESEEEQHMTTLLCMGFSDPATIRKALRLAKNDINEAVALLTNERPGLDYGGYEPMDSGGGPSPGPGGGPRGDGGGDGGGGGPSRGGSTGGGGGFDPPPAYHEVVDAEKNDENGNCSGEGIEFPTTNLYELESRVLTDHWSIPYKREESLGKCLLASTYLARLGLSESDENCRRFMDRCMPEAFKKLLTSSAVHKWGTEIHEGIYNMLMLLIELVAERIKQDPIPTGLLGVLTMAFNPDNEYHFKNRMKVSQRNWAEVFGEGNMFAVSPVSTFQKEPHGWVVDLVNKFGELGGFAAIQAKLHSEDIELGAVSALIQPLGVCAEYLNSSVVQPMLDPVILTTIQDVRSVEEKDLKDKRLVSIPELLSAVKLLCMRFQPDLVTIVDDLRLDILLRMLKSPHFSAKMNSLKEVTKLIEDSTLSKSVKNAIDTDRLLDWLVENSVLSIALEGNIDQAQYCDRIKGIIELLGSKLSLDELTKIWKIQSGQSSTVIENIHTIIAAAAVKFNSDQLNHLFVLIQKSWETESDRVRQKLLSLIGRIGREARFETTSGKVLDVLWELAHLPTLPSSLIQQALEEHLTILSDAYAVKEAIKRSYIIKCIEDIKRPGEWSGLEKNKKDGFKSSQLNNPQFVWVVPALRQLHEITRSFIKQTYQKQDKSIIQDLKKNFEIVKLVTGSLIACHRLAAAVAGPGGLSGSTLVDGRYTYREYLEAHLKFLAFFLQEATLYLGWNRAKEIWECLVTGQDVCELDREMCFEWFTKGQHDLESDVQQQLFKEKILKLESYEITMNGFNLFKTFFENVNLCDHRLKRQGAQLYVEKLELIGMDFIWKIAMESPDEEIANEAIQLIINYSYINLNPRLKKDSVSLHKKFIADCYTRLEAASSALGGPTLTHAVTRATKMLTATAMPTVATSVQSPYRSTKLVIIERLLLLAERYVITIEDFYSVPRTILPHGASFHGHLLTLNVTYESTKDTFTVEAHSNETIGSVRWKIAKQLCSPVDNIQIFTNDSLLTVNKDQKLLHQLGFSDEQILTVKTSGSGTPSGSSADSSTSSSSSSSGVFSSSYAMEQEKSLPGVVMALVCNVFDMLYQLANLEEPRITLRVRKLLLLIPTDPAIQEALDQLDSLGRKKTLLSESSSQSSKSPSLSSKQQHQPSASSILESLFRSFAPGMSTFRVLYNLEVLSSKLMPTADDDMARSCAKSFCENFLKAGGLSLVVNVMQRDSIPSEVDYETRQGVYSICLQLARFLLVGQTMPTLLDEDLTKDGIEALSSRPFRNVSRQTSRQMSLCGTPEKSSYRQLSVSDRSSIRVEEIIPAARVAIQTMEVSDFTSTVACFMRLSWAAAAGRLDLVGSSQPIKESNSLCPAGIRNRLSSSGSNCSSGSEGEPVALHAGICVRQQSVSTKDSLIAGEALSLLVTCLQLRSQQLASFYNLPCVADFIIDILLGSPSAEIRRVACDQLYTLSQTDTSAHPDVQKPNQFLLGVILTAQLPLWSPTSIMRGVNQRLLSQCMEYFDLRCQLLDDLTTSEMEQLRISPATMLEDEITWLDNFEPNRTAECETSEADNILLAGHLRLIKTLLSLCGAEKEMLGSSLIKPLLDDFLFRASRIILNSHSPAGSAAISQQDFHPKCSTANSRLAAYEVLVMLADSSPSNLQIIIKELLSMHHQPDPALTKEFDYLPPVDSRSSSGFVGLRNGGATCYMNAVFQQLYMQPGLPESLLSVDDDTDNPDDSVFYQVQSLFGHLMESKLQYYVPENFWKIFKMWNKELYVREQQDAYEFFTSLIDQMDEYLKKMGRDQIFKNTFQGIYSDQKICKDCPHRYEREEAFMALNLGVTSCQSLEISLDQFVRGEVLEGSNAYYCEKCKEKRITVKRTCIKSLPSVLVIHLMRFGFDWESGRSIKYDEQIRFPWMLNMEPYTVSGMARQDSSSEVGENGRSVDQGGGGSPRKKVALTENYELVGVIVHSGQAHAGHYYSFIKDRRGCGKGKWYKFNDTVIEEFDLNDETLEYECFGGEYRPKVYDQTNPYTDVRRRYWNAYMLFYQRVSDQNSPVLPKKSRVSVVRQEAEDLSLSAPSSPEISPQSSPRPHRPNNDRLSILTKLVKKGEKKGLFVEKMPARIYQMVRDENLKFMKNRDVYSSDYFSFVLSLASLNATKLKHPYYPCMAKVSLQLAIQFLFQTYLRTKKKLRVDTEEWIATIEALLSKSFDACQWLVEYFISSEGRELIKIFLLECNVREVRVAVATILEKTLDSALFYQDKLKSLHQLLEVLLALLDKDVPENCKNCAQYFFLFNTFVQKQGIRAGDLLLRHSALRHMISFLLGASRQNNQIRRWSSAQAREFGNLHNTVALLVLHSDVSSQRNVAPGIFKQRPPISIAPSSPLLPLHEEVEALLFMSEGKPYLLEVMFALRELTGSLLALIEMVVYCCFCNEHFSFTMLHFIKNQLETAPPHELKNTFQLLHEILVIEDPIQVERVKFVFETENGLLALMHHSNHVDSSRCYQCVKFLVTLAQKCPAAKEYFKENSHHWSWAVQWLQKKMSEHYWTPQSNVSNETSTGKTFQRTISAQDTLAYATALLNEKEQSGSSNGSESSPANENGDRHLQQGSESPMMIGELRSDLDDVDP
Procedure, shortened: as §1

[4] = target: T3, USP25 (UniProt Q9UHP3)
T3 sequence (whole entry): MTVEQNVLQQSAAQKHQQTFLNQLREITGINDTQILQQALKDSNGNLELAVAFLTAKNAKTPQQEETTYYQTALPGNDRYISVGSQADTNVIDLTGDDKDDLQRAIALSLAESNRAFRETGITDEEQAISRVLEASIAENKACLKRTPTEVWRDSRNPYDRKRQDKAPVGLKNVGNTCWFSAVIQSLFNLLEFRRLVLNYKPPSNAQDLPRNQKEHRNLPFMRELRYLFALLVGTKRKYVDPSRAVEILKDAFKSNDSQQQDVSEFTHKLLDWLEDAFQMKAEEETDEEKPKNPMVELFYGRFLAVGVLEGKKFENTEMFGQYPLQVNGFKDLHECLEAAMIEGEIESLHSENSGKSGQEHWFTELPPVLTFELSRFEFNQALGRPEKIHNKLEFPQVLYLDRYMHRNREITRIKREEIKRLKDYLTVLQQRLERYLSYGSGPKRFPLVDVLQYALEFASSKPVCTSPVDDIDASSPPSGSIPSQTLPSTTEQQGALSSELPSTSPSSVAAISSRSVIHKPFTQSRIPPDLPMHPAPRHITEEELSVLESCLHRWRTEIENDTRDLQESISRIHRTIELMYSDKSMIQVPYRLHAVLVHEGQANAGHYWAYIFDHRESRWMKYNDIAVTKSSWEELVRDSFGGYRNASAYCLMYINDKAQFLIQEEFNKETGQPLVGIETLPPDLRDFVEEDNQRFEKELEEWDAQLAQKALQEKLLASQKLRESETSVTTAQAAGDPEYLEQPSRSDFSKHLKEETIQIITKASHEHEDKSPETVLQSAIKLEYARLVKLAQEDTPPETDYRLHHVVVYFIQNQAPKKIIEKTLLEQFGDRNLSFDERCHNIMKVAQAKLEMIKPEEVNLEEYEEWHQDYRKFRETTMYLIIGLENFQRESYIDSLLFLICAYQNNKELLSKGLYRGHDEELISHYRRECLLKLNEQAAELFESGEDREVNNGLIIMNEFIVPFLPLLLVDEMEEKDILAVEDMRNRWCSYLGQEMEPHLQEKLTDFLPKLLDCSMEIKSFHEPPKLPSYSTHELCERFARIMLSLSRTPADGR
Procedure, shortened: as §1

[5] = target: T4, USP28 (UniProt Q96RU2)
T4 sequence (whole entry): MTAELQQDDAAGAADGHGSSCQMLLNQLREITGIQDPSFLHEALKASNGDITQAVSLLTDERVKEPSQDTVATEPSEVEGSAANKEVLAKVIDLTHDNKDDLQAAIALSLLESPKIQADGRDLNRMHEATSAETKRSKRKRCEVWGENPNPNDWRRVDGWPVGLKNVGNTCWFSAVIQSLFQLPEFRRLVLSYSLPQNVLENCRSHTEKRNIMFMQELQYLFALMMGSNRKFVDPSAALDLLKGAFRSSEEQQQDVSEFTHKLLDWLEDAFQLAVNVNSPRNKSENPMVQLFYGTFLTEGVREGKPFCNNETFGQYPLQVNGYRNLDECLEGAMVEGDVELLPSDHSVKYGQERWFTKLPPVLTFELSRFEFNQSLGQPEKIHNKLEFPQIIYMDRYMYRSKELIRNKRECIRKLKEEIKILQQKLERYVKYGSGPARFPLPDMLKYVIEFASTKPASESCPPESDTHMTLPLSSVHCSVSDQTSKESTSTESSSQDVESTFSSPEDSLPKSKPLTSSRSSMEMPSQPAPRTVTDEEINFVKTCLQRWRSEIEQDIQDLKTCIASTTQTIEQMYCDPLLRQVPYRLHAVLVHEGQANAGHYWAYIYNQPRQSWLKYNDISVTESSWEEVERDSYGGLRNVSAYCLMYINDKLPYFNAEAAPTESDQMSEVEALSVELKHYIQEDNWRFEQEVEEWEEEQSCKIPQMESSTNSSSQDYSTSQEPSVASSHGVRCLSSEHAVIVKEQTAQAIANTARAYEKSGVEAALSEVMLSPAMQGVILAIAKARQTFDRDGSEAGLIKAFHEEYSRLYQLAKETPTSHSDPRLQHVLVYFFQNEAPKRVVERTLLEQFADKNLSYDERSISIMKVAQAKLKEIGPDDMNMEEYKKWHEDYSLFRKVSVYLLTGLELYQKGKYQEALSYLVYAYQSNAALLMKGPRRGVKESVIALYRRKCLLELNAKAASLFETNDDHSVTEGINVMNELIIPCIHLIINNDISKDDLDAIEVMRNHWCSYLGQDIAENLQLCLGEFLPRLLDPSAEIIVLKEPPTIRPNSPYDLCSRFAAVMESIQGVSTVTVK
Procedure, shortened: as §1

Measured: log2 ratio of Biotin-Ahx-Ub-VS probe labelling

CN(C)C(=O)c1ccc(CNC(=O)CCl)cc1
inactive: [1] 0.123 | [2] 0.0551 | [3] 0.117 | [4] -0.513 | [5] -0.359
